From PubChem BioAssay (EPA / NIEHS)
Some structures have more than one record in an assay (separate samples or runs), and their calls can disagree. Active and inactive are the calls of the source. Rule for the calls: active = hit-call score of the fitted dose curve at least 0.9, where 1 is the maximum; inactive = score below 0.9.

Experiments:
[1] = ATG_M_19_CIS: Attagene CIS-FACTORIAL HepG2 Assay for M19 Transcription Factor (Internal Marker) (AID 2282939); conditions: HepG2 Attagene CIS-FACTORIAL M19 internal marker reporter; actives raise or lower the signal
In short: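 Signals come from fluorescence of labelled reporter-specific PCR fragments resolved by capillary electrophoresis, following 24 h treatment of HepG2 cells transfected with cis-promoter reporter units; activity was fitted in both directions relative to DMSO.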

[2] = ATG_ERE_CIS: Attagene CIS-FACTORIAL HepG2 Assay for Estrogen Response Element (ERE) (AID 2282940); conditions: HepG2 ERE cis-reporter, Attagene RNA transcript; actives raise or lower the signal
In short: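 Fluorescence of capillary-separated, FAM-labelled reporter cDNA fragments indicates reporter mRNA levels in HepG2 cells exposed to chemicals for 24 h. Transient transfection with cis-regulated units; data fitted in both directions against DMSO.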

[3] = target: Hepatocyte nuclear factor 3-beta (Homo sapiens) (UniProt Q9Y261); test: ATG_FoxA2_CIS: Attagene CIS-FACTORIAL HepG2 Assay for human Forkhead box A2 (FOXA2) (AID 2282942); conditions: HepG2 cis-reporter transcription factor activity, 24 h; actives raise or lower the signal
In short: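 Transient MRTU transfection of HepG2 liver cells; 24 h treatment; total RNA → oligo(dT) RT → PCR → FAM primer extension → HpaI cut → CE. Bidirectional fit vs DMSO.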

[4] = ATG_FoxO_CIS: Attagene CIS-FACTORIAL HepG2 Assay for human Forkhead box O (FoxO) (AID 2282943); conditions: HepG2 Attagene cis-reporter, FoxO element, mRNA; actives raise or lower the signal
In short: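 HepG2 cells transiently transfected with cis-promoter-driven multiple reporter transcription units; 24 h after chemical dosing, reporter mRNA quantified by RT-PCR, fluorescent primer extension, HpaI digestion and capillary electrophoresis. Bidirectional fitting versus DMSO baseline.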

[5] = ATG_GATA_CIS: Attagene CIS-FACTORIAL HepG2 Assay for human GATA Binding Protein (AID 2282944); conditions: HepG2 GATA cis-element reporter, Attagene multiplex mRNA; actives raise or lower the signal
In short: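 After transfecting HepG2 cells with multiple cis-regulated reporter units, chemicals are dosed for 24 h; isolated RNA undergoes RT-PCR and fluorescent labeling before capillary electrophoresis, with activity expressed against DMSO.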

[6] = ATG_GLI_CIS: Attagene CIS-FACTORIAL HepG2 Assay for human Zinc Finger Protein GLI1 (AID 2282945); conditions: HepG2, Attagene cis-factorial reporter mRNA, GLI element; actives raise or lower the signal
In short: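 HepG2 cells transiently transfected with cis-promoter multiplexed reporter units report endogenous transcription factor activity. After 24 h chemical exposure, reporter mRNA was quantified by RT-PCR, 6-FAM labelling, HpaI digestion and capillary electrophoresis, with bidirectional fitting against DMSO.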

[7] = target: Bile acid receptor (Homo sapiens) (UniProt Q96RI1); test: ATG_IR1_CIS: Attagene CIS-FACTORIAL HepG2 Assay for human Nuclear Receptor Subfamily 1 Group H Member 4 (NR1H4), IR1 submotif (AID 2282946); conditions: IR1 reporter transcription, actives raise or lower the signal
In short: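 Readout: reporter transcript levels by RT-PCR with fluorescent capillary electrophoresis, from HepG2 cells transiently transfected with multiplexed cis-regulated reporters and dosed 24 h. Gain- or loss-of-signal fitted versus DMSO negative control.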

[8] = ATG_GRE_CIS: Attagene CIS-FACTORIAL HepG2 Assay for human Glucocorticoid Response Elements (GRE) (AID 2282947); conditions: HepG2 GRE cis-reporter, Attagene multiplex mRNA; actives raise or lower the signal
In short: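 Cells (HepG2) bearing transfected cis-promoter reporter transcription units were treated with chemical for 24 hours. Reporter mRNA was measured via RT-PCR with capillary electrophoresis, and activity was fitted in both directions relative to DMSO.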

[9] = ATG_ISRE_CIS: Attagene CIS-FACTORIAL HepG2 Assay for human Interferon Regulatory Factor 1 (IRF1) binding to an Interferon-Stimulated Response Element (ISRE) (AID 2282948); conditions: HepG2 ISRE cis-reporter (Attagene), mRNA transcription readout; actives raise or lower the signal
In short: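 Multiplexed mRNA reporter readout in human liver HepG2 cells: cis-element-driven reporters transfected, compound added for 24 h, transcripts amplified, fluorescently labelled and sized by capillary electrophoresis; curve fitting bidirectional against DMSO.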

[10] = ATG_Ets_CIS: Attagene CIS-FACTORIAL HepG2 Assay for human Erythroblast Transformation Specific (ETS) (AID 2282941); conditions: HepG2 ETS cis-reporter transcription, actives raise or lower the signal
In short: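 Cis-regulated reporter mRNA induction in HepG2 (transient transfection), 24 h exposure, RT-PCR plus capillary electrophoresis detection; DMSO serves as negative control and baseline.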

Measured: AC50

Chain of Bile acid receptor (Homo sapiens) (Q96RI1 whole entry, looked up): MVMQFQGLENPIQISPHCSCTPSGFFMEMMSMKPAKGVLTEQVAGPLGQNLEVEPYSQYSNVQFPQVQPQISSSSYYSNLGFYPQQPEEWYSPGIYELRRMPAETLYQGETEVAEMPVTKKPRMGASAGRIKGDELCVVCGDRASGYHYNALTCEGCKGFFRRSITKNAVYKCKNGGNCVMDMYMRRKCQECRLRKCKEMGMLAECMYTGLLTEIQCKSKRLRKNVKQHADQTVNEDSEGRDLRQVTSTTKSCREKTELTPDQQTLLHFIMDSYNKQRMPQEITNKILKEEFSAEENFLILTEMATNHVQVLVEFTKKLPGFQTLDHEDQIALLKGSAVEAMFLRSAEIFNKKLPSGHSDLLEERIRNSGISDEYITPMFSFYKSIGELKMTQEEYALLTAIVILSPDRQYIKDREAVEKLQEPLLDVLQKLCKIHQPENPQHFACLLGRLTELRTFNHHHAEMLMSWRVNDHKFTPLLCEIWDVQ
Chain of Hepatocyte nuclear factor 3-beta (Homo sapiens) (Q9Y261 whole entry, looked up): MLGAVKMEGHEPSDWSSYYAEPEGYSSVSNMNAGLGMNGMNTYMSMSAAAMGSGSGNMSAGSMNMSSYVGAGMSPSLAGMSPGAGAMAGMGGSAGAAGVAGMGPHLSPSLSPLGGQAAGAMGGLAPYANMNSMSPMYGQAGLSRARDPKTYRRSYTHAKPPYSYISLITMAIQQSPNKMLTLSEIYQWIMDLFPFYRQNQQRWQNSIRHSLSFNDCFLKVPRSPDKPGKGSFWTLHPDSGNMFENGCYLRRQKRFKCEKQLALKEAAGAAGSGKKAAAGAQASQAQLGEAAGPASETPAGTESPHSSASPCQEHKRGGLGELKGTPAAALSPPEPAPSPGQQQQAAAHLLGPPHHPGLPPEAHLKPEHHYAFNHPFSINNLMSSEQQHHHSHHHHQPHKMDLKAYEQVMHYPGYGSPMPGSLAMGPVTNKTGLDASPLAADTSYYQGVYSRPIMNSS

CCOC(=O)Cc1ccccc1
not listed: [10]
inactive: all other assays above

CCCCCCCCCCCCBr
not listed: [4] | [7] | [10]
inactive: all other assays above

Oc1cccc(-c2ccccc2)c1
active: [2] 6.35 µM
not listed: [10]
inactive: all other assays above

CC(C)(C1CCC(O)CC1)C1CCC(O)CC1 (stereo not given)
active: [2] 20.4 µM
not listed: [7] | [8] | [10]
inactive: all other assays above

COC(=O)Nc1cccc(OC(=O)Nc2cccc(C)c2)c1
not listed: [2]
inactive: all other assays above

CCOP(=S)(OCC)OP(=S)(OCC)OCC
not listed: [2]
inactive: all other assays above

C=CCOC(N)=O
not listed: [2]
inactive: all other assays above

O=c1[nH]c2ccccc2n1C1CCN(CCCC(c2ccc(F)cc2)c2ccc(F)cc2)CC1
active: [2] 4.17 µM | [9] 3.71 µM
not listed: [10]
inactive: all other assays above

OCC(c1ccc(Cl)cc1)c1ccc(Cl)cc1
active: [1] 48.5 µM | [5] 52.8 µM | [6] 61.5 µM | [7] 49.9 µM | [9] 54.6 µM
inactive: [2] | [3] | [8]

BrCC(Br)c1ccccc1 (stereo not given)
not listed: [10]
inactive: all other assays above

O=[N+]([O-])c1cccc2ccccc12
not listed: [4] | [7] | [8]
inactive: all other assays above

C=CCN=C=S
not listed: [8] | [10]
inactive: all other assays above

Cc1ccccc1OP(=O)(Oc1ccccc1)Oc1ccccc1
active: [2] 7.35 µM | [7] 23.7 µM | [9] 7.35 µM
not listed: [10]
inactive: all other assays above

Brc1ccc(Br)cc1
not listed: [2]
inactive: all other assays above

CC1(C)COP(Oc2ccccc2)OC1
not listed: [2]
inactive: all other assays above

CCOC(=O)CCN(SN(C)C(=O)Oc1cccc2c1OC(C)(C)C2)C(C)C
active: [7] 100 µM
not listed: [10]
inactive: all other assays above

O=S(=O)(F)C(F)(F)C(F)(F)C(F)(F)C(F)(F)F
not listed: [10]
inactive: all other assays above

Cc1cccc(OP(=O)(Oc2cccc(C)c2)Oc2cccc(C)c2)c1
not listed: [2]
inactive: all other assays above

N#Cc1ccccc1Cl
not listed: [2]
inactive: all other assays above

CC1CC(=O)O1 (stereo not given)
not listed: [2]
inactive: all other assays above

C#C[C@]1(O)CC[C@H]2[C@@H]3CCC4=CC(=O)CC[C@]4(C)[C@H]3CC[C@@]21C
not listed: [2]
inactive: all other assays above

CN(N=O)C(N)=O
not listed: [2]
inactive: all other assays above

CNC(=O)N(C)c1nc2ccccc2s1
active: [3] 26.8 µM
not listed: [2]
inactive: all other assays above

CNC(=O)O/N=C/C(C)(C)S(C)(=O)=O
not listed: [7] | [10]
inactive: all other assays above

O=C(Cl)OCCOCCOC(=O)Cl
not listed: [7] | [10]
inactive: all other assays above

OC(Cc1ccccc1Cl)(Cn1cncn1)C1(Cl)CC1 (stereo not given)
not listed: [10]
inactive: all other assays above

C#CCO
not listed: [7] | [10]
inactive: all other assays above

CCCCCCCCCCCCCl
not listed: [4] | [7]
inactive: all other assays above

O=S(=O)(C(Cl)(Cl)Cl)C(Cl)(Cl)Cl
active: [6] 19.3 µM | [9] 16.4 µM
not listed: [10]
inactive: all other assays above

O=S(=O)(c1ccc(Cl)cc1)c1cc(Cl)c(Cl)cc1Cl
active: [7] 19.3 µM
not listed: [10]
inactive: all other assays above

N#CCC#N
not listed: [7] | [10]
inactive: all other assays above

CC(C)C(C)(N)C#N (stereo not given)
not listed: [2]
inactive: all other assays above

CC(=Cc1ccccc1)[N+](=O)[O-]
active: [4] 11.1 µM | [5] 16.8 µM | [6] 20.1 µM | [7] 5.55 µM | [9] 7.14 µM
inactive: [1] | [2] | [3] | [8]

C#CCOC(=O)/C=C(C)/C=C/CC(C)CCCC(C)C (stereo not given)
not listed: [10]
inactive: all other assays above

O=C(Cc1ccccc1)OCCc1ccccc1
not listed: [7] | [10]
inactive: all other assays above

O=[N+]([O-])c1ccc(Nc2ccccc2)cc1
active: [9] 130 µM
not listed: [10]
inactive: all other assays above

CC(C)O.CC(C)O.OCCN(CCO)CCO.OCCN(CCO)CCO.[Ti]
not listed: [2] | [7] | [8]
inactive: all other assays above

ClCc1ccccc1Cl
active: [8] 100 µM
not listed: [2]
inactive: all other assays above

Cc1cc(Cl)ccc1N
not listed: [2] | [7]
inactive: all other assays above

ClCCCCl
not listed: [2] | [4]
inactive: all other assays above

CC[N+](CC)(CC)CC
not listed: [2] | [7]
inactive: all other assays above

CCOC(=O)C(SP(=S)(OC)OC)c1ccccc1 (stereo not given)
not listed: [2]
inactive: all other assays above

COc1ccccc1N
not listed: [2] | [7] | [8]
inactive: all other assays above

CCOP(=S)(OCC)O/N=C(\C#N)c1ccccc1
not listed: [2] | [10]
inactive: all other assays above

Nc1ccc(N)cc1
active: [9] 100 µM
inactive: [1] | [3] | [4] | [5] | [6] | [7] | [9]

Cc1cc(Cl)ccc1OCCCC(=O)O
not listed: [2] | [4] | [10]
inactive: all other assays above

Clc1cccc(Cl)c1
not listed: [2] | [4] | [7]
inactive: all other assays above

CC(C)[C@H](C(=O)OC(C#N)c1cccc(Oc2ccccc2)c1)c1ccc(OC(F)F)cc1 (stereo not given in full)
not listed: [2]
inactive: all other assays above

CC(C)(C)c1ccccc1O
not listed: [2] | [7] | [10]
inactive: all other assays above

O=C(O)CC(O)(CC(=O)O)C(=O)O
not listed: [2] | [7] | [8]
inactive: all other assays above

OCCCCO
not listed: [2] | [10]
inactive: all other assays above

Cc1cc(Cl)ccc1O
not listed: [2]
inactive: all other assays above

CC1(C)[C@H](C(=O)O[C@H](C#N)c2cccc(Oc3ccccc3)c2)[C@@H]1/C=C(\Cl)C(F)(F)F
not listed: [2]
inactive: all other assays above
